Experimental data taken from the supplement of paper PMC10849652.
About 7,900 targets were measured; listed, in parts, are those with a hit and a random draw of the rest. About 0.6% of all pairs of compound and target were hits.

Tests used:
Assay in all cases: log2 fold change, soluble protein after heating vs DMSO (PISA); higher = thermal stabilisation; K562 cells, 10 uM, 30 min; active = over 0.2 and 3.5 SD of the protein, either way, in both replicates (recomputed)
[1] = compound: C#Cc1cccc(Nc2ncnc3cc(OCCOC)c(OCCOC)cc23)c1 [erlotinib]
Procedure, shortened: (§1)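 Thermal stability values are relative to control samples and come from duplicates. They are expressed as log2 fold changes. For measurement, K562 cells (2×10^6 cells/mL) received 10 μM compound for 30 min, and aliquots were heated for 3 min over 48°C-58°C, pooled, and extracted at 4°C in PBS with 0.5% NP-40. Soluble protein, the supernatant after 21,000xg for 90 min, was quantified by TMTpro 16plex LC-MS/MS with equalised channel sums.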

[2] = compound: C/C(=N\NC(=O)C1=CC(=CC=C1)S(=O)(=O)N2CCOCC2)/C3=C(C=CC(=C3)Cl)O
Procedure, shortened: as §1

[3] = compound: C1=CC(=C(C=C1Cl)C2=NC3=NC=CN=C3C(=N2)NC4=CC=NC=C4)F
Procedure, shortened: as §1

[4] = compound: C1=CC(=CC=C1C2=NC3=C(N2)C=C(C=C3)C(=O)N)OC4=CC=C(C=C4)Cl
Procedure, shortened: as §1

[5] = compound: C1=CC2=C(C=CC(=C2)/C=C\3/C(=O)NC(=NCC4=CC=CS4)S3)N=C1
Procedure, shortened: as §1

[6] = compound: C1=CC2=NC=CN=C2C=C1/C=C/3\C(=O)NC(=O)S3
Procedure, shortened: as §1

[7] = compound: C1=CC=C(C=C1)C2=NC(=C(N2)C3=CC=NC=C3)C4=CC(=C(C=C4)Cl)O
Procedure, shortened: as §1

[8] = compound: C1=CC=C2C(=C1)C3=NNC4=CC=CC(=C43)C2=O
Procedure, shortened: as §1

[9] = compound: C1CCN(C1)C(=O)NC2=CC=CC(=C2)NC3=NC=C(C(=N3)NCCC4=CN=CN4)Br
Procedure, shortened: as §1

[10] = compound: C1CN(CCC1(CC2=CC=C(C=C2)Cl)N)C3=NC=NC4=C3C=CN4
Procedure, shortened: as §1

Measured: log2 fold change

TRAPPC2L (UniProt Q9UL33)
Sequence of UniProt Q9UL33 (Q9UL33 whole entry, looked up): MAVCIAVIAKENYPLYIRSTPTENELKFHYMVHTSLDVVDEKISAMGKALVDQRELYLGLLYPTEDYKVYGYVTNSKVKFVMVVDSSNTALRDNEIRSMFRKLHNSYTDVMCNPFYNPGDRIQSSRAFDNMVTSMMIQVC
inactive: [1] 0.193 | [2] 0.062 | [3] -0.037 | [4] -0.273 | [5] -0.047 | [6] 0.001 | [7] -0.096 | [8] -0.008 | [9] -0.083 | [10] -0.031

USP7 (UniProt Q93009)
inactive: [1] 0.089 | [2] 0.139 | [3] 0.046 | [4] 0 | [5] 0.159 | [6] 0.004 | [7] 0.068 | [8] 0.085 | [9] -0.04 | [10] -0.003

TYW1 (UniProt Q9NV66)
inactive: [1] -0.045 | [2] 0.012 | [3] 0.055 | [4] 0.057 | [5] 0.003 | [6] 0.009 | [7] 0.042 | [8] 0.057 | [9] -0.041 | [10] 0.022

UBE2J1 (UniProt Q9Y385)
Sequence of UniProt Q9Y385 (Q9Y385 whole entry, looked up): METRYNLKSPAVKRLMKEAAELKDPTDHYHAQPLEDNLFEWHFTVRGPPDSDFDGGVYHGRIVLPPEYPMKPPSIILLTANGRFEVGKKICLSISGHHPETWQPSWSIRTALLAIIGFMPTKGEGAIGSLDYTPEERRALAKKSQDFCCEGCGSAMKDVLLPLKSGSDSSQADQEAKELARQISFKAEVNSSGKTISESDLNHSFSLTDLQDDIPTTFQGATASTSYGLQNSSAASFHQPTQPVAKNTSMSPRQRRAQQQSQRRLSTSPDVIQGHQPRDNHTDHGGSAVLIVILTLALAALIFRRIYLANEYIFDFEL
inactive: [1] 0.053 | [2] 0.063 | [3] -0.033 | [4] 0.045 | [5] 0.148 | [6] 0.054 | [7] 0.043 | [8] 0.036 | [9] -0.097 | [10] 0.012

VTI1A (UniProt Q96AJ9)
inactive: [1] -0.07 | [2] 0.026 | [3] -0.037 | [4] -0.014 | [5] 0.015 | [6] 0.087 | [7] -0.055 | [8] -0.002 | [9] 0.019 | [10] 0.005

TRIM4 (UniProt Q9C037)
Sequence of UniProt Q9C037 (Q9C037 whole entry, looked up): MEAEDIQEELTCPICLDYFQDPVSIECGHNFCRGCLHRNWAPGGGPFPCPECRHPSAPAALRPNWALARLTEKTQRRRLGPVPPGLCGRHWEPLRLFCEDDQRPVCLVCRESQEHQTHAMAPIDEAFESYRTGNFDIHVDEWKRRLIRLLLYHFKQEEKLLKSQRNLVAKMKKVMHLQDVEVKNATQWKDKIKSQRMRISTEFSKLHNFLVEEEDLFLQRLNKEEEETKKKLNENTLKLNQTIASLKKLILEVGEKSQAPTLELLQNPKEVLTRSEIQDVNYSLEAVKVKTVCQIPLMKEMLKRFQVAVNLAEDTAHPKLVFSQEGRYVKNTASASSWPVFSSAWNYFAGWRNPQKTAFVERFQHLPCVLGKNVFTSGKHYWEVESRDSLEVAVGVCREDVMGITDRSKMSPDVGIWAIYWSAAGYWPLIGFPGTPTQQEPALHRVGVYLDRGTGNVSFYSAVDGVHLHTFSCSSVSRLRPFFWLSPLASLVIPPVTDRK
inactive: [1] 0.004 | [2] 0.031 | [3] 0.035 | [4] -0.199 | [5] 0.002 | [6] -0.01 | [7] -0.029 | [8] 0.135 | [9] -0.111 | [10] -0.073

TMEM161A (UniProt Q9NX61)
Sequence of UniProt Q9NX61 (Q9NX61 whole entry, looked up): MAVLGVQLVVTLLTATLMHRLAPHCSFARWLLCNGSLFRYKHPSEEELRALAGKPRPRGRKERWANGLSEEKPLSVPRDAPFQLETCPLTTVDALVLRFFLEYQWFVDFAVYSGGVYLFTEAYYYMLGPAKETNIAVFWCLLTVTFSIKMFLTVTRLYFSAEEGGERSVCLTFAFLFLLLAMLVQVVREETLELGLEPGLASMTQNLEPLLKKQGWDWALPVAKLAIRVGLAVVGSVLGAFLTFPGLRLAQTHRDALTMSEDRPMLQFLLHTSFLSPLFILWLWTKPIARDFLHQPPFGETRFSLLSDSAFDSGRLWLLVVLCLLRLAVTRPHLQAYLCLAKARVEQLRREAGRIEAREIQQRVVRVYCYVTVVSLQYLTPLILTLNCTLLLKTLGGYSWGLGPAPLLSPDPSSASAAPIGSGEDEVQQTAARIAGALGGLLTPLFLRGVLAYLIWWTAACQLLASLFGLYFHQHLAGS
inactive: [1] 0.017 | [2] 0.088 | [3] -0.019 | [4] -0.018 | [5] 0.021 | [6] 0.001 | [7] 0.029 | [8] -0.006 | [9] -0.067 | [10] 0.054

UBAP1 isoform 4 (UniProt Q9NZ09)
Sequence of UniProt Q9NZ09 (Q9NZ09 whole entry, looked up): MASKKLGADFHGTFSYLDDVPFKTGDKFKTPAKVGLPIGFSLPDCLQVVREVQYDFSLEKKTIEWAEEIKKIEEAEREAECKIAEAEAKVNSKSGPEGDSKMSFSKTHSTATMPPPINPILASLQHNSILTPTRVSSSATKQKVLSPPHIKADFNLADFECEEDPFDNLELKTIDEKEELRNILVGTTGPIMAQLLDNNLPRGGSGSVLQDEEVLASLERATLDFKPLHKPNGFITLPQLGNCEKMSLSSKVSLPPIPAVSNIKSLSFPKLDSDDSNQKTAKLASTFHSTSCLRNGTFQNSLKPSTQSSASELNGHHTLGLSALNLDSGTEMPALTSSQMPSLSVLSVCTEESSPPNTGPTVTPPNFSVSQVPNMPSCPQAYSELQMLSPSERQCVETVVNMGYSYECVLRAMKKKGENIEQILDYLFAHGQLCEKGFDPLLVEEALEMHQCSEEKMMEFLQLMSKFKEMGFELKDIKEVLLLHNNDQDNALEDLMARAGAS
inactive: [1] 0.001 | [2] 0.127 | [3] 0.013 | [4] 0.049 | [5] 0.025 | [6] 0.027 | [7] -0.02 | [8] 0.024 | [9] 0.058 | [10] -0.093

TRMT2A (UniProt Q8IZ69)
inactive: [1] 0 | [2] 0.069 | [3] -0.124 | [4] 0.07 | [5] -0.016 | [6] -0.009 | [7] -0.026 | [8] -0.09 | [9] 0.031 | [10] -0.011

VPS51 (UniProt Q9UID3)
inactive: [1] -0.003 | [2] 0.123 | [3] -0.02 | [4] -0.01 | [5] -0.002 | [6] 0.035 | [7] -0.014 | [8] -0.016 | [9] -0.029 | [10] -0.02

UCHL5 (UniProt Q9Y5K5)
inactive: [1] -0.018 | [2] 0.094 | [3] 0.005 | [4] -0.024 | [5] 0.036 | [6] 0.008 | [7] 0.02 | [8] 0.03 | [9] -0.001 | [10] -0.01

TMEM208 (UniProt Q9BTX3)
Sequence of UniProt Q9BTX3 (Q9BTX3 whole entry, looked up): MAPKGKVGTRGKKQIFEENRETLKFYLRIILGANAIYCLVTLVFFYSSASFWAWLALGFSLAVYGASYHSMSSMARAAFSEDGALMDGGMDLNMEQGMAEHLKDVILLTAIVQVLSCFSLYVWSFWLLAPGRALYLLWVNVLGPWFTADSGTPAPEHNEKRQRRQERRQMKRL
inactive: [1] -0.021 | [2] 0.032 | [3] 0.101 | [4] 0.046 | [5] 0.13 | [6] 0.011 | [7] -0.054 | [8] -0.098 | [9] -0.002 | [10] 0.033

TXNIP (UniProt Q9H3M7)
inactive: [1] 0.013 | [2] 0.017 | [3] 0.082 | [4] 0.025 | [5] 0.108 | [6] 0.124 | [7] 0.141 | [8] 0.034 | [9] 0.137 | [10] 0.041

TMEM161B (UniProt Q8NDZ6)
Sequence of UniProt Q8NDZ6 (Q8NDZ6 whole entry, looked up): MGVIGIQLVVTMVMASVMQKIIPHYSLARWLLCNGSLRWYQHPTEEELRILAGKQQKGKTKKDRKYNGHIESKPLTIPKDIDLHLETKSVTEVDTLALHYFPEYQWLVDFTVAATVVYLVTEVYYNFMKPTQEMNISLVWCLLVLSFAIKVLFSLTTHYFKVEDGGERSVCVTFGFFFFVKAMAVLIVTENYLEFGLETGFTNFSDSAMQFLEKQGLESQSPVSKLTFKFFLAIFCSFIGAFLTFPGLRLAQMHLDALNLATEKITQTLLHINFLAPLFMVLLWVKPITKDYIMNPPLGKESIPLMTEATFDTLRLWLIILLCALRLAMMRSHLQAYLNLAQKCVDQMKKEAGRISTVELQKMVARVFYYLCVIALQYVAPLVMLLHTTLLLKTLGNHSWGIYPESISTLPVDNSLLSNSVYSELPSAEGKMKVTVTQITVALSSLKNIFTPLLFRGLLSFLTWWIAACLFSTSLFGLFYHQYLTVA
inactive: [1] 0.037 | [2] -0.074 | [3] 0.013 | [4] -0.021 | [5] -0.054 | [6] 0.018 | [7] 0.159 | [8] -0.026 | [9] -0.053 | [10] -0.03

VPS52 (UniProt Q8N1B4)
Sequence of UniProt Q8N1B4 (Q8N1B4 whole entry, looked up): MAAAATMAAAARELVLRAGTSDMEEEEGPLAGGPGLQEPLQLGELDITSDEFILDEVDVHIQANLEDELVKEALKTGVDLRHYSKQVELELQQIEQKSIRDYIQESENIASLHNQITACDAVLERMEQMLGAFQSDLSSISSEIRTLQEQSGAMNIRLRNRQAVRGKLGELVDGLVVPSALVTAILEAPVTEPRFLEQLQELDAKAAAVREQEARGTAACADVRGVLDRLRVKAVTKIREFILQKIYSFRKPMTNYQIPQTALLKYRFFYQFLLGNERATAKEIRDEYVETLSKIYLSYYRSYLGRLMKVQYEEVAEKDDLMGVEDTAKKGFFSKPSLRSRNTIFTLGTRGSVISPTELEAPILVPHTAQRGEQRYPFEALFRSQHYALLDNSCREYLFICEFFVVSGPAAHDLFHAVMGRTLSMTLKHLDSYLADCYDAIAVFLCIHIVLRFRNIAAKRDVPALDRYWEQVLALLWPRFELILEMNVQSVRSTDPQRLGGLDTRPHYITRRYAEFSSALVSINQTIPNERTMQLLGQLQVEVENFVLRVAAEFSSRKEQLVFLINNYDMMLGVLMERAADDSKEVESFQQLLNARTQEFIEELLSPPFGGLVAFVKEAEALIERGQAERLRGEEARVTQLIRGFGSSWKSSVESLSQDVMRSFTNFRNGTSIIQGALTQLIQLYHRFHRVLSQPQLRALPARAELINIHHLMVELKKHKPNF
inactive: [1] 0.019 | [2] 0.048 | [3] -0.029 | [4] 0.067 | [5] 0.032 | [6] 0.031 | [7] 0.004 | [8] 0.079 | [9] -0.033 | [10] -0.051

TOM1L1 (UniProt O75674)
inactive: [1] 0.019 | [2] -0.009 | [3] -0.003 | [4] 0.044 | [5] -0.038 | [6] 0.037 | [7] -0.023 | [8] -0.026 | [9] 0.006 | [10] 0.076

WDR61 (UniProt Q9GZS3)
inactive: [1] 0.021 | [2] 0.066 | [3] 0.051 | [4] 0.027 | [5] 0.057 | [6] -0.016 | [7] 0.01 | [8] 0 | [9] 0.077 | [10] 0.026

VPS18 (UniProt Q9P253)
inactive: [1] 0.026 | [2] 0.065 | [3] 0.019 | [4] 0.023 | [5] 0.04 | [6] 0.04 | [7] -0.086 | [8] -0.012 | [9] -0.006 | [10] -0.024

TTC33 (UniProt Q6PID6)
inactive: [1] 0.065 | [2] -0.035 | [3] 0.019 | [4] 0.001 | [5] 0.176 | [6] -0.107 | [7] -0.045 | [8] -0.038

TMEM87B (UniProt Q96K49)
inactive: [1] 0.035 | [2] 0.059 | [3] -0.069 | [4] 0.013 | [5] 0.003 | [6] 0.055 | [7] 0.009 | [8] -0.143 | [9] -0.06 | [10] 0.047

TTI2 (UniProt Q6NXR4)
inactive: [1] 0 | [2] 0.053 | [3] 0.003 | [4] -0.035 | [5] 0.029 | [6] -0.036 | [7] -0.095 | [8] 0.046 | [9] 0.008 | [10] -0.028

TSFM (UniProt P43897)
Sequence of UniProt P43897 (P43897 whole entry, looked up): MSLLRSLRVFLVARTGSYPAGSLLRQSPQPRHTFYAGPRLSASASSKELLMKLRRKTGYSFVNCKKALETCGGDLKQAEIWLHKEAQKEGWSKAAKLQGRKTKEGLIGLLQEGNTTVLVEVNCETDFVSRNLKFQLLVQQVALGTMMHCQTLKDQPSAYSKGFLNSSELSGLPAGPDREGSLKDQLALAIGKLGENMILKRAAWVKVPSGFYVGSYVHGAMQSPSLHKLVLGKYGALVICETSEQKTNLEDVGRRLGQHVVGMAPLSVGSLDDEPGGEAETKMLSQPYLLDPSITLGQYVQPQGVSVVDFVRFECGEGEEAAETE
inactive: [1] 0.037 | [2] -0.004 | [3] 0.302 | [4] -0.206 | [5] 0.189 | [6] 0.044 | [7] 0.11 | [8] -0.069 | [9] -0.016 | [10] 0.095

WASHC2A (UniProt Q641Q2)
Sequence of UniProt Q641Q2 (Q641Q2 whole entry, looked up): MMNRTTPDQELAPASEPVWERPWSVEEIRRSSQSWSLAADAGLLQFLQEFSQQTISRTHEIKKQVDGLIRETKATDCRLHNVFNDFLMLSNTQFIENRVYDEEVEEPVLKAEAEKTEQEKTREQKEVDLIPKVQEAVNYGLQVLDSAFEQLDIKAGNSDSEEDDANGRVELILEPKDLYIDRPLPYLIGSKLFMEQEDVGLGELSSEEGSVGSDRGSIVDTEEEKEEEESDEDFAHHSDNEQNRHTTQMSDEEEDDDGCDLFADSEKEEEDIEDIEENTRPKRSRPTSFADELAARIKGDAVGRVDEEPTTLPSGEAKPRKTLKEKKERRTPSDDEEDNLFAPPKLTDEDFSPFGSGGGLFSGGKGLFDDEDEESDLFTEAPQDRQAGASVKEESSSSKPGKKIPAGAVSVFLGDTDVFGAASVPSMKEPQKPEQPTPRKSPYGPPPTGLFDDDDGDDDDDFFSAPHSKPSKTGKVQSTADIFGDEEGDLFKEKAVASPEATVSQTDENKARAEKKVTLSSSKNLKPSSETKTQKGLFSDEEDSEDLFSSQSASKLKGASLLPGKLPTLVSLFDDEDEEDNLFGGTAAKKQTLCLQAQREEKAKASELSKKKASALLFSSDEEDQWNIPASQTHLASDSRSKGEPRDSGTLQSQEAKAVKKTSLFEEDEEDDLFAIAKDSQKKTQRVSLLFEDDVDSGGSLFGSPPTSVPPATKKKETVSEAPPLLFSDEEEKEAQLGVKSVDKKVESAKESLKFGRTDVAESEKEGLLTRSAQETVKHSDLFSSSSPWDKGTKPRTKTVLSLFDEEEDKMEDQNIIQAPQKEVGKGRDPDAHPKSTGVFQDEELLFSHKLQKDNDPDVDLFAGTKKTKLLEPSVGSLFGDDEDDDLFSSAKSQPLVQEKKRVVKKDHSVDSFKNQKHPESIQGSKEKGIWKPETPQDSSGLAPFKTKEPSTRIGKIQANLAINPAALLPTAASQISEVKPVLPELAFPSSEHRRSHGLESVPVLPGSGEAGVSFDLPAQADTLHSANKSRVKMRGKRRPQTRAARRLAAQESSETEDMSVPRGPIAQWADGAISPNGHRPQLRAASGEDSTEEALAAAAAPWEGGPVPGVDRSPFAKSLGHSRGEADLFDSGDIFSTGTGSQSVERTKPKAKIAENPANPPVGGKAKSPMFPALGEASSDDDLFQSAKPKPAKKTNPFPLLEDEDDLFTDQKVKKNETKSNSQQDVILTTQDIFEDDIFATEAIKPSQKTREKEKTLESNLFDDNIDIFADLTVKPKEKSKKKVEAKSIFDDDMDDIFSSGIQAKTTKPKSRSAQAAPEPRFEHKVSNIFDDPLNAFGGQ
inactive: [1] 0.008 | [2] -0.026 | [3] -0.025 | [4] 0.002 | [5] 0.004 | [6] 0.058 | [7] -0.072 | [8] -0.037 | [9] 0.029 | [10] -0.017

USP14 (UniProt P54578)
inactive: [1] -0.027 | [2] 0.03 | [3] 0.084 | [4] -0.014 | [5] -0.04 | [6] 0 | [7] 0.02 | [8] 0.015 | [9] -0.016 | [10] -0.001

USP34 (UniProt Q70CQ2)
inactive: [1] 0.065 | [2] 0.074 | [3] 0.026 | [4] -0.02 | [5] 0.145 | [6] -0.013 | [7] 0.027 | [8] -0.043 | [9] 0.015 | [10] -0.086

WDR11 (UniProt Q9BZH6)
inactive: [1] 0.103 | [2] -0.081 | [3] 0.145 | [4] -0.004 | [5] 0.115 | [6] 0.067 | [7] -0.168 | [8] 0.005 | [9] 0.091 | [10] 0.023

TNPO3 (UniProt Q9Y5L0)
inactive: [1] -0.01 | [2] 0.132 | [3] 0.068 | [4] -0.009 | [5] -0.014 | [6] 0.029 | [7] 0.023 | [8] -0.007 | [9] 0.004 | [10] -0.03

XPNPEP3 (UniProt Q9NQH7)
active: [2] -0.275
inactive: [1] 0.019 | [3] 0.017 | [4] 0.06 | [5] 0.067 | [6] 0.026 | [7] -0.005 | [8] 0 | [9] 0.005 | [10] 0.083

VPS11 (UniProt Q9H270)
inactive: [1] -0.041 | [2] 0.099 | [3] 0.015 | [4] 0.005 | [5] 0.058 | [6] 0.068 | [7] 0.03 | [8] -0.011 | [9] 0.002 | [10] 0.027

TMEM263 (UniProt Q8WUH6)
inactive: [1] 0.093 | [2] 0.024 | [3] 0.024 | [4] -0.012 | [5] 0.058 | [6] -0.013 | [7] 0.02 | [8] -0.101 | [9] 0.036 | [10] 0.022
